In all, about 33,000 sequences were measured (“E-score (-0.5 to 0.5)”: median about -0.015, highest 2% from about 0.3 on). The full list was thinned out, with the highest values kept by preference.
Molecular target: T1, Abf1 (UniProt P14164)
T1 sequence: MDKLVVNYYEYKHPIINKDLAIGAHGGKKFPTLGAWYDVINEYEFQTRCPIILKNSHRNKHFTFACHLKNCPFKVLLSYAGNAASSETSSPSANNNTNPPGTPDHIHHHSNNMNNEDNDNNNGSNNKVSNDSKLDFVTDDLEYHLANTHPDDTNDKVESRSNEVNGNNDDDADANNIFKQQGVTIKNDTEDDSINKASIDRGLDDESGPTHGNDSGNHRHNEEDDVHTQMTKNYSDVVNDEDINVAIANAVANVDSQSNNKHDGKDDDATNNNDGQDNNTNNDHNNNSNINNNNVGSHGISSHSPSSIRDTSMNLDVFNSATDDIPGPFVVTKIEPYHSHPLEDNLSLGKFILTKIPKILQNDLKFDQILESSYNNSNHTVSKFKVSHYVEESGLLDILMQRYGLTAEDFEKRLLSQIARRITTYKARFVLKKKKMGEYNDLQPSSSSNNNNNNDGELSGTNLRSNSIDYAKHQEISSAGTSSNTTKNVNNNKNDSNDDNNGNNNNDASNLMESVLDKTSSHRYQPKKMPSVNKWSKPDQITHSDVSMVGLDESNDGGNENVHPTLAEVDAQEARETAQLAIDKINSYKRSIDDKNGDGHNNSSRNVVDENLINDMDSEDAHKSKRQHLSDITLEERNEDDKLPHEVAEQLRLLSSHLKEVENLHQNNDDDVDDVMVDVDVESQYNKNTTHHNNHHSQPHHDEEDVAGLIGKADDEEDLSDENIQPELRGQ
Assay: PBM E-score (8-mer binding enrichment) (E-score (-0.5 to 0.5)); higher = stronger / more preferred TF binding
Details: protein concentration: 200 nM; construct: GST-full length
Experimental: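 Universal 'all 10-mer' protein binding microarrays (Agilent AMADID 015681) probed with GST-tagged S. cerevisiae TFs (full-length or DBD) made by in vitro transcription/translation (PURExpress), about 100-200 nM. Bound TF was detected with fluorescent anti-GST. Each ungapped 8-mer (which stands for itself and its reverse complement) is scored by the PBM enrichment score (E-score), a modified Wilcoxon-Mann-Whitney statistic from -0.5 to +0.5, computed with the Universal PBM Analysis Suite. Scale: above 0.35 generally sequence-specific binding.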

Sequence | PBM E-score
TACAGCCA | -0.224
CCTCGAGA | -0.0603
AGAATGAG | -0.157
ATCGTACC | 0.0609
CGTCCAGC | -0.0241
CTCAGCCA | -0.0785
CTGACTCC | -0.131
CCTGTCTC | -0.123
GATCACTA | 0.389
AATGATCC | 0.0166
GAGAGGAC | -0.077
TACGATCA | 0.208
AACAAATT | 0.201
GAAATCAC | 0.322
TCTGATAA | 0.134
ACCACTCG | 0.187
ATATATCC | 0.171
AGAGCGTC | 0.0295
CCTCTGAG | -0.215
TACGATAA | 0.179
ATTACGGG | -0.0226
TAAGTCTA | -0.136
CCGACTAC | -0.119
CAGGCACC | -0.178
GACGATGC | 0.231

Sequence | PBM E-score
CGTAGAAA | 0.318
AACAGCTG | -0.0093
ATCATTAC | 0.262
CGATGACG | 0.136
ATTATTAG | 0.164
CGATGATC | 0.287
CTGATAAA | 0.112
AATCGTGC | 0.311
AGGCTCTA | -0.247
CATTCGTA | 0.308
AGCACGGC | 0.0922
CGGGGAGC | -0.00752
CCATTCGG | -0.0195
ACTCTGAC | -0.0634
GAGACGAA | 0.0822
AACTAATA | 0.306
AACGACAG | 0.196
GGGATATA | -0.045
CTGTCGGA | -0.123
CATACTGA | -0.108
CGAGTGAA | -0.14
ATCACTCC | 0.345
CGGGCGCC | -0.053
TAGTGATA | 0.433
CCGTACAA | 0.432

Sequence | PBM E-score
CCGGATGA | -0.024
GCGTAAAA | 0.103
AAACACCC | -0.0385
ACGATATG | 0.304
CTTCGTAA | 0.161
CCTACGTA | -0.0223
ATCGCATC | 0.0782
AGACGAAC | 0.24
AACGACAT | 0.346
CCAGACAG | -0.2
CTTGTCAA | 0.0838
AGCAGGTG | -0.0258
TAGTATAA | 0.269
ACGTACAG | -0.0233
AGGTGAGG | 0.115
CACGAACC | 0.185
ATATAATA | 0.0977
AAACGACT | 0.152
CCGTGTGA | 0.301
AATTGTCA | 0.335
CGATAATA | 0.326
CCGTACCA | 0.303
GAGCTGCC | -0.0575
CAAATCAC | 0.19
AAATCTAG | 0.045

Sequence | PBM E-score
CGTATCAC | 0.281
CGAGGATA | 0.0582
AATGACTA | 0.222
CCGTGACA | 0.363
CGACCCTC | -0.152
AGTCGTTC | 0.212
CGACAAAC | 0.167
GATCGACA | 0.013
AGCGTTTG | -0.116
AATTTCGA | 0.00012
ACGACTAG | 0.0858
ACTGATAA | 0.126
AGGACCCC | -0.0335
CATGCCGG | -0.00463
AGACATAA | -0.0415
GAAATCAA | 0.0471
GATCACGA | 0.301
AATACTAA | 0.0807
AATATCGG | 0.187
AGTGATGA | 0.366
GATGATCC | 0.0853
ATGATATA | 0.403
AGGACATG | -0.0301
AAATCACA | 0.0176
AGTAACGG | 0.0792

Sequence | PBM E-score
CCTTGAAG | -0.111
GGGCAGCA | -0.256
AAGTGATC | 0.41
AACCAGCC | -0.0913
ACAACGCT | -0.0795
AATAATTA | 0.2
GAACGATC | 0.298
CGATTGGA | -0.00974
CGTACACC | -0.0081
ATATCGCG | 0.382
ACGCAGTC | -0.224
TCGACGAA | 0.349
GCTCACCA | -0.17
CGTGTCAC | 0.327
AACGTGAT | 0.327
CATTCGCA | -0.1
GCTTACGA | -0.071
CCTTACAC | -0.0587
CACGAACG | 0.372
GGACGAAC | 0.323
AGATCATG | 0.262
ACGAAAAA | 0.216
AAAGGGTA | -0.0845
CGTCTTTA | 0.301
ACGATAAC | 0.224

Sequence | PBM E-score
CACGTACA | 0.0758
ATCTTATG | 0.0695
CAGTAATA | 0.304
GTAATCAC | 0.141
ACAACGCC | 0.13
ACATCATA | 0.169
CGTACGGA | 0.355
GATACGAC | 0.148
GTCACTCA | 0.238
CGACGACA | 0.311
ACGCACGC | -0.0387
ATAAATAG | 0.104
AGTGACCG | 0.125
CACGTCAA | 0.0325
ACGAAGAT | 0.284
ACTTCGCA | 0.0373
GATGATGA | 0.223
AGAGAAGA | 0.0299
GGGGATCA | -0.0388
AGTGGTGA | 0.131
AATGAGAT | 0.148
AGTCATGA | 0.149
CGGAAAGA | -0.131
AACGATTA | 0.172
ACTTTCAA | 0.159

Sequence | PBM E-score
AGTACAAG | 0.0462
GGCTCGAC | -0.0785
AAGTGTTC | -0.0135
TTCATCAA | 0.041
GTCTCAAA | 0.161
CGTCATAG | 0.143
AGCGAGAT | 0.0588
ATCACGAT | 0.26
AAGATGAA | -0.083
AAACTTCT | 0.211
AGATATCT | 0.158
AACCGGGG | -0.212
AGCTTGAA | -0.106
ACGATCAC | 0.274
GTACACGA | 0.362
ACCATCCC | -0.155
TAAATGCA | 0.0499
GGGAACCA | -0.249
CGATATCG | 0.372
ATATCAGC | 0.00929
CCCGCTAG | -0.157
CGCGCAGA | 0.103
ACGAACGC | 0.214
CGTACTAA | 0.329
